Values joined by “and” are separate entries in the source; they are usually repeats but may differ in a detail not shown here. Identical values can stand only once. Inconclusive results are not listed. Active and inactive are the calls of the source. Calls come from the whole dose curve; as a rule, active = well fitted inhibition curve with a large enough effect in the repeat runs; inconclusive = weak or mixed curves; inactive = no such curve, though single readings can be large or run the other way.
Test: qHTS assay to identify small molecule antagonists of the thyroid receptor (TR) signaling pathway (AID 743065); note: nearly all actives have a fitted effect of over 55% in size
Settings: GH3.TRE-Luc, T3-stimulated luciferase inhibition, 23.5 h; series mostly up to 70.3 µM
Summary of the method: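 Antagonism measured as loss of luciferase signal in GH3 cells stably carrying a TRE-luciferase reporter, co-treated with compound and T3 (1 nM final) for 23.5 h at 37 C. Viability was read in the same well by CellTiter-Fluor.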
With Cc1oc(-c2ccccc2)nc1CCOc1ccc(C[C@H](Nc2ccccc2C(=O)c2ccccc2)C(=O)O)cc1 the Potency was 54.5 µM (active). In the case of CCN1CCN(c2cc(-c3ccc(F)cc3)c3c(n2)CCCCCC3)CC1, the Potency is reported as 18.8 µM (active). For CC(=O)Oc1ccc(C2(c3ccc(OC(C)=O)cc3)Oc3ccccc3NC2=O)cc1, the Potency was 5.96 µM (active). For CCN(CC)CCCN(c1ccccc1)C1Cc2ccccc2C1, the Potency was 2.11 µM (active). With CN(C)c1ccc(N=Nc2ccccc2C(=O)O)cc1 the Potency was 9.69 µM (active). With CCOC(=O)N1CCC(=C2c3ccc(Cl)cc3CCc3cccnc32)CC1 the Potency was 11.9 µM (active) and 9.69 µM (active). With N#CSCSc1nc2ccccc2s1 the Potency was 0.864 µM (active). For CCN(CC)CCNc1ccc(CO)c2sc3ccccc3c(=O)c12, the Potency was 1.06 µM (active). For NC(=O)C(=O)N/N=C/c1ccc([N+](=O)[O-])o1, the Potency was 21.1 µM (active). In the case of C=C1C(C)(C)[C@@]2(Cl)C(Cl)[C@]1(Cl)C(Cl)(Cl)C2(Cl)Cl (stereo not given in full), the Potency is reported as 23.9 µM (active). With c1cc(OCC2CO2)cc(OCC2CO2)c1 (stereo not given) the Potency was 7.63 µM (active). With O=C(Oc1ccccc1)c1cccc(C(=O)Oc2ccccc2)c1 the Potency was “inactive”. For CC1CCCNC1 (stereo not given), the Potency was “inactive”. In the case of Cc1cc(Nc2ccc(O)cc2)ccc1N, the Potency is reported as 7.66 µM (active). For Cc1c(C(=O)O)cccc1[N+](=O)[O-], the Potency was “inactive”. With C[C@@]12C(=O)OC(=O)[C@]1(C)C1CCC2O1 the Potency was 2.02 µM (active). With COC(=O)CC(C)CCC=C(C)C (stereo not given) the Potency was “inactive”. For Nc1ccc2cc3ccc(N)cc3nc2c1, the Potency was 5.31 µM (active) and 3.06 µM (active). For NC(=O)c1ccccc1N, the Potency was “inactive”. With CCCCCCCCCCOCC(O)CN (stereo not given) the Potency was 9.44 µM (active). With O=C1c2c(O)ccc(O)c2C(=O)c2c(NCCNCCO)ccc(NCCNCCO)c21 the Potency was 0.507 µM (active). In the case of CCN=c1cc2oc3cc(NCC)c(C)cc3c(-c3ccccc3C(=O)OCC)c-2cc1C, the Potency is reported as 609 nM (active) and 1.09 µM (active). With C/C=C/C(=O)Oc1c(CCCCCC(C)C)cc([N+](=O)[O-])cc1[N+](=O)[O-] the Potency was 3.86 µM (active). In the case of O=C(NO)c1ccccc1, the Potency is reported as 41.2 µM (active). In the case of CCCCCCCC/C=C\CCCCCCCC(=O)N(C)CC(=O)O, the Potency is reported as 61.1 µM (active). With CCCCCCCC/C=C/CCCOC(C)=O the Potency was “inactive”. With O=C1NC2CCCCN2C12CCN(CCCN1c3ccccc3CCc3ccc(Cl)cc31)CC2 (stereo not given) the Potency was 8.41 µM (active). In the case of O=C(O)CCCCCCC(=O)O, the Potency is reported as “inactive”. For O=C1OC(OC(=O)c2cccnc2Nc2cccc(C(F)(F)F)c2)c2ccccc21 (stereo not given), the Potency was 29.8 µM (active). In the case of COc1cc(C(=O)NS(=O)(=O)c2ccccc2C)ccc1Cc1cn(C)c2ccc(NC(=O)OC3CCCC3)cc12, the Potency is reported as 26.6 µM (active).

Reference: PubChem BioAssay (Tox21)
Potency is the fitted concentration of half-maximal effect.
